Screens from PubChem BioAssay.
HP1b chromo inh – blocks HP1-beta chromodomain binding to methylated histone tails. Potency, µM (highest dose often 114 µM), hits mostly inhibitors. AID 540317. P83916. 390,000 compounds, 0.56% hits. AlphaScreen HP1-beta / biotin-H3K9me3 peptide binding; also: nearly all actives have a fitted effect of over 70% in size
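AlphaScreen: HP1-beta (50 nM) preformed 30 min with biotin-H3(1-18)K9me3 peptide (50 nM) in PBS pH 7.4, 0.01% Tween-20. Compound added for 30 min at RT, then streptavidin donor/nickel chelate acceptor beads (10 ug/mL) for 30 min.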
G9a block – blocks human histone lysine methyltransferase G9a; AID 504332; Potency, µM (highest dose often 102 µM), hits mostly inhibitors; G9a H3K9 monomethylation, AlphaScreen, 2 h; 350,000 compounds, 8.8% hits; also: nearly all actives have a fitted effect of over 75% in size
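Quantitative HTS format: methyltransferase activity on a biotin-tagged H3K9 peptide is measured by AlphaScreen, using a rabbit anti-monomethyl-H3K9 antibody with streptavidin donor and anti-IgG acceptor beads. Final levels are 20 nM enzyme, 500 nM peptide, 20 uM SAM; 2 h RT.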
JMJD2A Tudor inh – JMJD2A Tudor domain (human) inhibition. O75164. Potency, µM (highest dose often 114 µM), hits mostly inhibitors. AlphaScreen JMJD2A-Tudor / H3K4me3 peptide binding. 390,000 compounds, 4.4% hits; also: nearly all actives have a fitted effect of over 50% in size
Six1-Eya2 inh – blocks human Six1 binding to Eya2 | AID 651725 | 360,000 compounds, 0.56% hits | activity change, % (no concentration beside the values) | AlphaScreen GST-Six1/His-Eya2 binding, biochemical; active compounds read low | Q15475+O00167; in the data active = activity change below about -65%; inconclusive = mostly about -30% to -63%
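Homogeneous AlphaScreen proximity assay pairing GST-Six1 with His-tagged Eya2 (added as 5X mix: 250 nM and 500 nM) in 50 mM Tris pH 8.0, 300 mM NaCl, 1 mM TCEP. Glutathione donor and nickel acceptor beads; 1 h, 37 °C, dark.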
CtBP-E1A inh – CtBP/E1A binding inhibition; AlphaScreen GST-E1A/His-CtBP binding, 1536-well; active compounds read low; activity change, % (no concentration beside the values); 340,000 compounds, 0.49% hits; in the data active = activity change below about -65%; inconclusive = mostly about -30% to -63%
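AlphaScreen with 125 nM GST-E1A and 125 nM His-CtBP (5X stocks) in Tris pH 8.0, 300 mM NaCl, BSA, Tween 20, TCEP. Compounds preincubated 2 h at 37 deg C, then glutathione donor/nickel acceptor beads added for 1 h at 37 deg C in dark.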
BAZ2B inh – inhibitors of human BAZ2B bromodomain; AID 504333; 360,000 compounds, 4.4% hits; Potency, µM (top dose mostly 114 µM), actives largely listed as inhibitors; AlphaScreen BAZ2B-H3K14Ac peptide displacement; also: nearly all actives have a fitted effect of over 60% in size
Target sequence (Q9UIF8 whole entry, looked up): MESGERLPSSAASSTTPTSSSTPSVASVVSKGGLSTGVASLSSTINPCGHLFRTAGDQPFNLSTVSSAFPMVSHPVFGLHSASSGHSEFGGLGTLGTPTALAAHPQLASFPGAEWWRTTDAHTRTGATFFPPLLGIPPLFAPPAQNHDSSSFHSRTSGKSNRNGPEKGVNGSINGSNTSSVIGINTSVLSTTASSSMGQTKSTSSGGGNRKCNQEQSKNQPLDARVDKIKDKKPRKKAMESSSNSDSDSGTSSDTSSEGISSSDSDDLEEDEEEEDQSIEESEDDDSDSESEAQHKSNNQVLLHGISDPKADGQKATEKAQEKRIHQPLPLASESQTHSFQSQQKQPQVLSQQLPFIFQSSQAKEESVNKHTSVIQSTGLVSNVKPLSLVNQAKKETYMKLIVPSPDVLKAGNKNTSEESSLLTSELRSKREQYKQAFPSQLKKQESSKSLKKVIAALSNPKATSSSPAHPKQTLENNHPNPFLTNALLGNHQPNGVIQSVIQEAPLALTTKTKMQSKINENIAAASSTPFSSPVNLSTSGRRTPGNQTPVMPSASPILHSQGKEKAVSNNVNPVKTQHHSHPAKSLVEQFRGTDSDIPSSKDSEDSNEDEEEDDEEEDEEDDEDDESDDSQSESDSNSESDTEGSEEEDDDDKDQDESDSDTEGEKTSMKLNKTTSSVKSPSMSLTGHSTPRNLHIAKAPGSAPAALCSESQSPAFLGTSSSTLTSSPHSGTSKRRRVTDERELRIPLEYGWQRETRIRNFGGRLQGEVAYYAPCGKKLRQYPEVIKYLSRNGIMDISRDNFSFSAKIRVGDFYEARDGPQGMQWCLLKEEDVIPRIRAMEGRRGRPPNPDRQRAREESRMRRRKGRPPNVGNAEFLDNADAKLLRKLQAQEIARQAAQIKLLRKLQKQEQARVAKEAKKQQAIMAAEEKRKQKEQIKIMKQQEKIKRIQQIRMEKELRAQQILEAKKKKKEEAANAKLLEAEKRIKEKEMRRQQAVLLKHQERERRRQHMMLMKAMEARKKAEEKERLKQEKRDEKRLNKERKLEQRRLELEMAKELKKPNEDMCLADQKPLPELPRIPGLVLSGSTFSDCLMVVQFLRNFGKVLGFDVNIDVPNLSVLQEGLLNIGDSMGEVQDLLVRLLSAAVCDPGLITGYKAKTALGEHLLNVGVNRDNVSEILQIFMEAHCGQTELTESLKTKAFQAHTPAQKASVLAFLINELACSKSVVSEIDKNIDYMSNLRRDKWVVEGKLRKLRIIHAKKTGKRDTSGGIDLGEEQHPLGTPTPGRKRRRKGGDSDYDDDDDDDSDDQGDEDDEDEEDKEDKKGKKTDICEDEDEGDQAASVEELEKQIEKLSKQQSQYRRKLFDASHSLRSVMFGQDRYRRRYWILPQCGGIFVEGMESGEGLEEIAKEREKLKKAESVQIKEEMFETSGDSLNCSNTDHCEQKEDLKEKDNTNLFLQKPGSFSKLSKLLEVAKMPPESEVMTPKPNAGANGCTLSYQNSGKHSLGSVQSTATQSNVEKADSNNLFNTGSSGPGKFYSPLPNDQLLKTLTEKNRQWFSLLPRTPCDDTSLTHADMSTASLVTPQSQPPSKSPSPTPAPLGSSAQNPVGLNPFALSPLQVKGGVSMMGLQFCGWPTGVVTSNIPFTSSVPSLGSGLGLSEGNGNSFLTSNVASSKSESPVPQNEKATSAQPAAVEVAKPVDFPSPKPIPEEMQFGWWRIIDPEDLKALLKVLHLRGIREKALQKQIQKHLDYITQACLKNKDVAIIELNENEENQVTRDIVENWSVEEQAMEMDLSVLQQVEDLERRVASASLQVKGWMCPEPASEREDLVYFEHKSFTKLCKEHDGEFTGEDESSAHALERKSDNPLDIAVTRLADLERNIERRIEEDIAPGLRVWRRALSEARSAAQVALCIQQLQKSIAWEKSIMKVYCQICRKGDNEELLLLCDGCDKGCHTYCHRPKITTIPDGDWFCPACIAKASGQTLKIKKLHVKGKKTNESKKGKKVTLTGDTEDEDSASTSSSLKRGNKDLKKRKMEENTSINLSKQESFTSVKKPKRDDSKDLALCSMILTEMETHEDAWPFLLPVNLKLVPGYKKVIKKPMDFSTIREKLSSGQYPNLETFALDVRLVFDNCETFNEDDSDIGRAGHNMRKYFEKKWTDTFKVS
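In this displacement format the biotinylated H3(5-23) peptide acetylated at Lys14 serves as ligand at 50 nM, with BAZ2B at 50 nM in PBS pH 7.4 containing 0.01% Tween-20. Donor and acceptor beads are 10 ug/mL final.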
Each line names hits and unclear results; the compound was inactive in the other large screens; ! = a repeat was not active. Rows were chosen to be rich in hits. Some 10% of all compounds tested hit in one or more screens of this group. Unless noted, calls follow the shape of the dose curve; as a rule, active = well fitted inhibition curve with a large enough effect; inconclusive = small, poorly fitted or top-dose-only effect; inactive = no such curve, though single readings can be large or run the other way.

COc1ccc(NC(=O)CN(C)C(=O)c2cc(-c3ccc(Cl)cc3)nc3ccccc23)cc1	G9a block inconclusive
O=C(NCC1CCCCC1)c1csc([C@@H]2O[C@H](CO)[C@H](O)[C@H](O)[C@H]2O)n1	none (no result: HP1b chromo inh, G9a block, JMJD2A Tudor inh, BAZ2B inh)
COc1ccc(-c2ccc(=N)n(CCCC(=O)O)n2)cc1	none (no result: HP1b chromo inh, JMJD2A Tudor inh, Six1-Eya2 inh, CtBP-E1A inh, BAZ2B inh)
CNc1ccc(Br)cc(C(=O)/C=C/c2cccc(Cl)c2Cl)c1=O	G9a block 28µM, JMJD2A Tudor inh 45µM, BAZ2B inh inconclusive
CC(=O)c1cccc(Nc2nc(-c3ccccc3)nc3ccccc23)c1	G9a block 50µM
CC(C)c1ccc(O)c(NC(=S)NC(=O)c2cccnc2)c1	none
CCCN1C2CCCC1CC(NC(=O)c1cc(OC)cc(OC)c1)C2 (centres undefined)	none (no result: G9a block, CtBP-E1A inh)
Cn1cc(C(=O)c2ccccc2)cc1-c1nc2ccccc2n1C	G9a block 50µM
COc1ccc(N=NC2=C(O)CC(C)(C)CC2=O)c(OC)c1	G9a block 28µM, BAZ2B inh inconclusive
O=C(c1ccccc1Cl)N1CCCCC1CCN1CCCCC1 (centres undefined)	none (no result: Six1-Eya2 inh, CtBP-E1A inh)
COc1cc(-c2nc3cnccn3c2Nc2ccc(C(C)C)cc2)ccc1O	none
C=CCNCCCOc1ccc(Cl)cc1Br	G9a block inconclusive, JMJD2A Tudor inh 10µM
O=C(c1cc(-c2ccco2)nc2ccccc12)N1CCN(c2ccc(F)cc2)CC1	G9a block inconclusive, JMJD2A Tudor inh 56µM, BAZ2B inh 50µM
CCOC(=O)C1(Cc2cccc(OC)c2)CCN(C2CCOCC2)CC1	G9a block 50µM, BAZ2B inh 50µM
COc1ccc(N2C(=O)[C@@H]3[C@H](C2=O)[C@H](C(=O)c2ccc(OC(C)=O)cc2)N2N=CC=C[C@@H]32)cc1	G9a block 3.5µM, BAZ2B inh inconclusive (no result: HP1b chromo inh, JMJD2A Tudor inh, Six1-Eya2 inh, CtBP-E1A inh)
Cc1c(/C=N/NC(=O)CNc2ccccc2)c2ccccn2c1C(=O)c1ccncc1	G9a block 45µM, BAZ2B inh inconclusive
CN(CC(=O)NCCc1ccc(F)cc1)Cc1cccc(Cl)c1	none
CC1CCCCN1C(=O)CSc1nnc(-c2ccco2)n1CC1CCCO1 (centres undefined)	G9a block 14µM
Cc1cc(-c2ccc(C)c(S(=O)(=O)NCCc3ccco3)c2)on1	G9a block inconclusive (no result: CtBP-E1A inh)
COc1ccc(Cl)cc1NC(=O)CN(C)C(=O)C1COc2ccccc2O1 (centres undefined)	none (no result: G9a block, BAZ2B inh)
CNc1ccc(/C=C(\CCC(=O)O)c2nc3ccccc3s2)cc1[N+](=O)[O-]	G9a block inconclusive, Six1-Eya2 inh inconclusive, BAZ2B inh 45µM
CCn1c2ccccc2c2cc(NC(=O)COC(=O)Cc3cn4ccsc4n3)ccc21	JMJD2A Tudor inh 35µM
Cc1ccc(S(=O)(=O)N2c3ccccc3OC(C(=O)OC(C)(C)C)(C(=O)OC(C)(C)C)C2CC(=O)c2ccccc2)cc1 (centres undefined)	none (no result: HP1b chromo inh, G9a block, JMJD2A Tudor inh, BAZ2B inh)
CCOc1ccccc1CN1CCN(Cc2ccc3cc(F)ccc3n2)CC1CCO (centres undefined)	G9a block 79µM
Cc1cccc(NC(=O)COC(=O)Cc2cccs2)c1C	none
CC1=C(/C=C/C(C)=C/C=C/C(C)=C/C(=O)O)C(C)(C)CCC1	G9a block 50.1µM!, BAZ2B inh inconclusive
COc1cc2[nH]c(=S)n(CCCN3CCOCC3)c(=O)c2cc1OC	G9a block inconclusive, JMJD2A Tudor inh 25.1µM, CtBP-E1A inh inconclusive
C=CCNC(=O)COc1cc(C)cc(C)c1C	G9a block inconclusive, BAZ2B inh 79.4µM
CCOc1ccc(NC(=O)CN(C)C(=O)c2ccccc2CCc2ccccc2)cc1OCC	G9a block 56.2µM
COc1cccc(NC(=O)C2CCC(CNS(=O)(=O)c3cccc4cccnc34)CC2)c1 (centres undefined)	none
O=[N+]([O-])c1ccccc1/C=C/C=N/N1CCCCC1	HP1b chromo inh 50.1µM, G9a block 39.8µM, JMJD2A Tudor inh 17.8µM, Six1-Eya2 inh -68.2, CtBP-E1A inh inconclusive, BAZ2B inh 20µM
O=C(CSC(=O)c1ccccc1)Nc1ccccc1F	HP1b chromo inh inconclusive (no result: G9a block, BAZ2B inh)
C/C=C/c1ccc(OCc2cc(=O)n3cc(C)ccc3n2)c(OC)c1	BAZ2B inh inconclusive (no result: G9a block)
